Assay results: PubChem BioAssay (NCATS)
Where “and” joins values, the source holds several entries; their conditions need not be identical. Identical values can stand only once. Results filed as inconclusive are left out. Values without a mark were called inactive. Calls of active or inactive are those of the source. Calls follow the shape of the dose curve; as a rule, active = well fitted curve in the direction sought with a large enough effect; inconclusive = small, poorly fitted or top-dose-only effect, or another doubt; inactive = no such curve, though single readings can be large; an effect the other way counts as inactive or inconclusive.

How the values were obtained:
[1] = Primary qHTS for inhibitors of nuclear receptor binding SET domain protein 2 (NSD2) in an isogenic RCH-ACV NSD2 p.E1099K mutant (9B) (AID 1645876)
[2] = Primary qHTS for inhibitors of nuclear receptor binding SET domain protein 2 (NSD2) in an RCH-ACV wild type WT cells (2C) (AID 1645877)
% is scaled to controls: 0 for no effect and ±100 for the full control effect; potency is read from the fitted curve at half-maximal effect.
Also: nearly all actives have a fitted effect of over 70% in size.

SMILES | Potency [1] | Potency [2] | activity change, negative = viability loss [1] | outcome [2]
C[N+](C)([O-])CCNc1ccc(NCC[N+](C)(C)[O-])c2c1C(=O)c1c(O)ccc(O)c1C2=O | 52.5 nM (active) | 37.2 nM (active) |  | 
Cc1ccccc1C(=O)Nc1ccc(C(=O)N2CCCC(O)c3cc(Cl)ccc32)c(C)c1 (stereo not drawn) | 13300 nM (active) | 15000 nM (active) |  | 
OC[C@@H](O)[C@@H](O)[C@H](O)[C@@H](O)CO | inactive | inactive |  | 
Nc1ccc(C(=O)Nc2cccc(-c3nc(N4CCOCC4)c4oc5ncccc5c4n3)c2)cn1 | 1.15 µM (active) and 1.48 µM (active) | 1.29 µM (active) and 1.05 µM (active) |  | 
CCNC(=O)Nc1ccc(-c2nc3c(c(N4CCOC[C@H]4C)n2)CCN(C2COC2)C3)cc1 | 731 nM (active) | 1300 nM (active) |  | 
O=C(NC1CC1)c1cccc(-c2ccc3c(NC(=O)C4CC4)n[nH]c3c2)c1 | 8330 nM (active) | 5250 nM (active) |  | 
C#CCC(Cc1cnc2nc(N)nc(N)c2n1)c1ccc(C(=O)N[C@@H](CCC(=O)O)C(=O)O)cc1 (stereo partly drawn) | 4.7 nM (active) | 5.3 nM (active) |  | 
Oc1ccc(-c2ccc(-c3cc(Nc4cccc(CNC5CC5)c4)n[nH]3)cc2)c(O)c1 | 1480 nM (active) | 1860 nM (active) |  | 
Cn1cc(CNCC2CCN(c3ncc(C(=O)NO)cn3)CC2)c2ccccc21 | 742 nM (active) | 742 nM (active) |  | 
C[C@@H](NCc1cc2ccccc2[nH]1)c1cccc2ccccc12 | 16600 nM (active) | 14800 nM (active) |  | 
CC(=O)SCC(Cc1ccccc1)C(=O)NCC(=O)OCc1ccccc1 (stereo not drawn) | inactive | inactive |  | 
C[C@@H]1CC[C@@]2(OC1)OC1CC3C4CC=C5CC(O)CCC5(C)C4CCC3(C)C1[C@@H]2C (stereo partly drawn) | inactive | inactive |  | 
COc1cccc2c1C(=O)c1c(O)c3c(c(O)c1C2=O)C[C@@](O)(C(=O)CO)C[C@@H]3O[C@H]1C[C@H](N)[C@H](OC2CCCCO2)[C@H](C)O1 (stereo partly drawn) | 93.4 nM (active) and 2.63 µM (active) | 52.5 nM (active) and 2.95 µM (active) |  | 
CC(C(C)N1CC(=O)NC(=O)C1)N1CC(=O)NC(=O)C1 (stereo not drawn) | 5250 nM (active) | 3320 nM (active) |  | 
CN(C)c1ccc2cc(C(=O)N[C@@H](CCCN=C(N)CCl)C(=O)NCc3ccccc3)ccc2c1 | inactive | inactive |  | 
CC(=O)O[C@H]1C[C@@H]2CC[C@H]3[C@H]4C[C@H]([N+]5(C)CCCCC5)[C@@H](OC(C)=O)[C@@]4(C)CC[C@@H]3[C@@]2(C)C[C@H]1[N+]1(C)CCCCC1 | inactive | inactive |  | 
NC(=O)Nc1cc(-c2ccc(CN3CCOCC3)cc2)sc1C(N)=O | 662 nM (active) | 372 nM (active) |  | 

SMILES | Potency [1] | Potency [2] | activity change, negative = viability loss [1] | outcome [2]
CCc1ccc(C(=O)Nc2cc(CN3CCN(C)CC3)cc(C(F)(F)F)c2)cc1C#Cc1cnc2ccnn2c1 | 5.78 µM (active) and 5.25 µM (active) | 5.15 µM (active) and 4.17 µM (active) |  | 
COC[C@H](NC(=O)c1cnc(C)s1)C(=O)N[C@@H](COC)C(=O)N[C@@H](Cc1ccccc1)C(=O)[C@@]1(C)CO1 | 132 nM (active) | 83.3 nM (active) |  | 
COc1cc(C(C)C)c(Oc2cnc(NC(CO)CO)nc2N)cc1I | inactive | inactive |  | 
Cc1cnc(NC(=O)Nc2cc(Br)c(C)cc2OC[C@@H]2CNCCO2)cn1 | 1050 nM (active) | 934 nM (active) |  | 
Cc1ccc2nc(NCCN)c3ncc(C)n3c2c1 | 9.2 µM (active) and 4.68 µM (active) | 9.2 µM (active) and 3.72 µM (active) |  | 
Cn1cnc(=N)c2[nH]cnc21 | inactive | inactive |  | 
CC1=C(C(=O)Nc2cc3cn[nH]c3cc2F)C(c2ccc(Cl)cc2F)N=C(c2ccnc(Cl)c2)N1 (stereo not drawn) | 5.78 µM (active) and 9.34 µM (active) | 2.58 µM (active) and 4.17 µM (active) |  | 
CCCCOc1ccc(C(=O)Nc2ccc(F)cc2F)cc1 | inactive | inactive |  | 
Cn1cc(C[C@@H](N)C(=O)O)c2ccccc21 |  |  | -2.38% [at 9.23 µM] | inactive [at 9.23 µM]
COc1ccc(Nc2cc(-c3cnc(N)nc3)nc(N3CCOCC3)n2)cn1 | 525 nM (active) | 590 nM (active) |  | 
COc1cccc2c1C(=O)c1c(O)c3c(c(O)c1C2=O)C[C@@](O)(C(=O)CO)C[C@@H]3O[C@H]1C[C@H](N)[C@@H](O)[C@H](C)O1 | 66.1 nM (active) | 46.8 nM (active) |  | 
C[C@](Cc1c[nH]c2ccccc12)(NC(=O)OC1C2CC3CC(C2)CC1C3)C(=O)NC[C@H](NC(=O)CCC(=O)O)c1ccccc1 (stereo partly drawn) | inactive | inactive |  | 
Nc1nc(=O)n([C@H]2C[C@H](O)[C@@H](CO)O2)cc1F | 11.8 nM (active) | 14.8 nM (active) |  | 
CC(N[C@H]1CCCC[C@H]1NC(=O)c1ccc(Cl)cc1)c1cccc2ccccc12 (stereo partly drawn) | 6610 nM (active) | 6610 nM (active) |  | 
COc1cc(C(=O)NC2CCN(C)CC2)ccc1Nc1ncc2c(n1)N(C1CCCC1)CCC(=O)N2C(C)C | 13200 nM (active) | 10500 nM (active) |  | 
NC(=NCCCCCCN=C(N)N=C(N)Nc1ccc(Cl)cc1)N=C(N)Nc1ccc(Cl)cc1 | 4170 nM (active) | 5250 nM (active) |  | 
CCS(=O)(=O)Nc1ccc2[nH]c(O)c(C(=Nc3ccc(CN4CCCCC4)cc3)c3ccccc3)c2c1 | 148 nM (active) | 29.5 nM (active) |  | 
